Screening results deposited in PubChem BioAssay by National Center for Advancing Translational Sciences (NCATS).
Pf Dd2 inh – qHTS Primary assay for Inhibitors of Plasmodium falciparum Dd2 growth in vitro; P. falciparum Dd2 growth, SYBR Green, 72 h; Potency, µM (doses to about 28.9 µM), without a hit: top-dose activity, negative = inhibition, usual class: inhibitors; hit rate 4.3% among 120,000; active = well fitted inhibition curve with a large enough effect;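 note: plate controls were DMSO vehicle for no effect and reference drug for full effect; nearly all actives have a fitted effect of over 65% in size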
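Infected erythrocytes (Dd2, 0.3% parasitemia, 2.5% hematocrit final) are added to compound in RPMI-1640/Albumax II medium, grown 72 h at 37C in low oxygen, then lysed with saponin/Triton-X containing SYBR Green and read by fluorescence.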
* marks the source's active call; other numbers are inactive results; i = inactive; [ ] = remark or other dose. The entries come from a sample that favours hits as a whole. Potency is the fitted concentration of half-maximal effect.

SMILES	Pf Dd2 inh
CC1CCN(C(=O)CC(c2ccc(Cl)cc2)c2cn(C)c3ccccc23)CC1 (stereo not given)	7.9µM*
O=C(C1CC(=O)N(c2n[nH]c3cccc(F)c23)C1)N1CCC(Cc2ccccc2)CC1 (stereo not given)	-21%
CC[C@H]1CN(S(=O)(=O)c2ccc(OC)cc2)CC[C@H]1CC(=O)NCc1cccc2ccccc12	8%
COc1ccc(CNC(=O)N2CCC(c3noc(-c4cnccn4)n3)C2)cc1 (stereo not given)	i[5.79 µM]
CCc1ccc2nc(N3CCC(C(=O)O)CC3)sc2c1	21%
C1CNCC(Cc2nc(C3CCOCC3)no2)C1 (stereo not given)	11%
CN(C)c1ccc(CN2CCc3nc(N4CCN(c5ccccn5)CC4)ncc3C2)cc1	13µM*
CO[C@H]1C[C@@H](O)C12CCN(C(=O)c1ccc(OC(F)F)cc1)CC2	6%
CCN(Cc1cc(C)[nH]n1)CC1CCCN(CCc2cccc(OC)c2)C1 (stereo not given)	-17%
O=C(c1ccc2c(c1)N(Cc1ccc(F)cc1)C(=O)c1ccccc1S2(=O)=O)N1CCN(Cc2ccccc2)CC1	i
COc1ccc(-c2[nH]nc3ncc(-c4ccccc4O)nc23)c(C)c1	i
Cc1nc(-c2ccc(F)cc2)n(CC(=O)Nc2cc(C(F)(F)F)ccc2Cl)c(=O)c1CCO	11µM*
COc1ccc(-c2cc(N3CCC(NC(=O)c4ccc(Cl)cc4OC)CC3)n[nH]2)cc1	i
O=C1CCN(C(=O)Nc2ccccc2)CCCC(c2nc(-c3cccnc3)no2)CCN1 (stereo not given)	-17%
O=C1CCN(C(=O)C2CCN(C(=O)C3(c4ccccc4)CC3)CC2)CCCCCCN1	3%
COc1ccc2sc(N(Cc3cccnc3)C(=O)COc3ccccc3)nc2c1	i
O=C1Nc2ccccc2OCC12CCN(Cc1cccnc1)CC2	i
Cc1ccc(CNC(=O)c2ccc(Cn3c(SCc4ccccc4F)nc4cccnc43)cc2)cc1	i
CCOC(=O)C1(Cc2ccc(F)cc2)CCCN(C(=O)c2ccc(C)s2)C1 (stereo not given)	-8%
O=C(NCC1Cn2cccc2CN1Cc1ccccc1)c1n[nH]c2ccccc12 (stereo not given)	13µM*
O=C1NCCCCCCN(S(=O)(=O)c2cccc(F)c2)[C@H]2CCC[C@@H]12	-1%
COc1cccc(CN2CCc3nc(Nc4ccc5c(c4)OCCO5)ncc3C2)c1	-20%
CN(C)CC(=O)N1Cc2ccccc2CC2(CCCCN2C)C1 (stereo not given)	-29%
CCOc1cccc(CN2CC[C@H](CNC(=O)NC)[C@H](N(C)C)C2)c1	-19%
Cc1cccc(=O)n1CCC(=O)N1CCCCC(N)C1 (stereo not given)	1%
SMILES	Pf Dd2 inh
O=C(CC[C@@H]1CNC(=O)[C@@H]2C[C@H](NC(=O)c3cccc(F)c3)CN12)NC1CC1	-33%[44.1 µM]
COc1cccc(NC(=O)c2cc3c(-c4ccc(Cl)cc4)nn(C)c3s2)c1	3.2µM*
Cc1oc2c(c1C(=O)NC1CCCN(c3ncccn3)C1)C(=O)CCC2 (stereo not given)	-21%
CC(C)(C)OC(=O)N1CCC(c2c(C(=O)NCCN3CCC(Cc4ccccc4)CC3)cnn2-c2ccc(F)cc2)CC1	1.6µM*
Cc1oc(-c2ccccc2)nc1Cn1c(=O)cc(-c2ccccc2)c2c(C)nn(C)c21	10µM*
Cc1ccc2nc(NC(=O)C3CC(=O)N(c4n[nH]c5ccccc45)C3)sc2c1 (stereo not given)	i
O=C(c1cc(-c2cccnc2)c2nncn2n1)N1CCOCC1	43%
Cc1ccc(-n2nc(C)c3c(C)c(CCC(=O)NCc4cccc(Cl)c4)c(C)nc32)cc1C	-6%
COc1cccc(CN2Cc3nc(-c4cc(Cl)ccc4OC)ccc3OCC2=O)c1	-20%[44.1 µM]
CCOC(=O)C1(Cc2cccc(OC)c2)CCCN(Cc2cnc[nH]2)C1 (stereo not given)	i
CCOC(=O)C1=C(C)N=C2SC=C(CC(=O)NC3CC3)N2C1c1cccc([N+](=O)[O-])c1 (stereo not given)	0%
NC(=O)CCNC(=O)C1=C[C@@H](NC(=O)Nc2cccc(F)c2)[C@@H](O)[C@H](O)C1	-23%[44.1 µM]
NC(=O)[C@@H](Cc1ccccc1)NC(=O)[C@@H]1C[C@@H](NC(=O)c2cnccn2)CCN1C(=O)CSCC(=O)O	-8%
COCC(=O)N[C@@H]1CN(C(=O)Nc2ccccc2F)CC[C@@H]1c1nc(C)no1	i[5.79 µM]
CN1C(=O)C2(CCN(C(=O)Nc3ccccc3F)C2)c2ccccc21 (stereo not given)	i
CN(C)c1cnn(CC(=O)N2CCC(C(=O)N3CCOCC3)CC2)c(=O)c1	-19%
COc1ccc(C)cc1NC(=O)c1ccc2c(SCC(=O)O)c3c(nc2c1)CCCC3	-29%
COc1cc(NC(=O)CSc2ncccc2C(=O)OC(C)C)cc(OC)c1	1%
Cc1ccc(Nc2ccnc(N3CC4CCC(C3)N4CC(F)(F)F)n2)cc1	10µM*
CCN1C(=O)c2ccccc2Sc2ccc(NC(=O)Nc3ccccc3OC)cc21	25%
COCCc1noc(-c2nc(-c3ccccc3)no2)n1	-16%
CC(C)NC(=O)N[C@H]1CCN(C(=O)CC(C)(C)C)[C@@H]1C(=O)N[C@H](Cc1c[nH]c2ccccc12)C(N)=O	-22%
CCOCCCNC(=O)N1CCn2nnc(CCC(=O)N3CCOCC3)c2C1	-10%
COC1CCC(C(=O)N2CCc3c(n(CCOc4ccccc4)n(-c4ccccc4)c3=O)C2)CC1 (stereo not given)	-7%
CC(C)NC(=O)N1Cc2ccccc2OC2(CCN(C(=O)c3cccc4[nH]ccc34)CC2)C1	11µM*
SMILES	Pf Dd2 inh
COc1cc(Cl)ccc1OCc1nc2c(n1Cc1ccccc1)C(=O)N(Cc1ccccc1C#N)CCN2	-9%
CNC(=O)C(C)(C)N1CCC[C@H]1C(=O)NCCN1CCCCC1	24%[44.1 µM]
COc1ccccc1Cc1nc(-c2nnn3c2COC(c2ccc(Cl)cc2)C3)no1 (stereo not given)	-22%
O=C(NCc1ccc(C(F)(F)F)cc1)C1CCCN(c2cn[nH]c(=O)c2)C1 (stereo not given)	i
CCOc1cc(C(=O)Nc2ccc3nc(N4CCN(C)CC4)cc(C)c3c2)cc(OCC)c1OCC	3.2µM*
Cn1ccnc1CNC(=O)C[C@@H]1C[C@H]2O[C@H](CNC(=O)NC3CCCCC3)[C@@H](O)[C@H]2O1	2%
O=C(c1ccco1)N1CCC2(CC1)CC(N(Cc1ccc(F)cc1)C1CC1)CCO2 (stereo not given)	2.8µM*
C[S+](=O)([O-])N1CCC2(CC1)C(=O)NN=C2C1CC1	8%[44.1 µM]
O=C1CCC2(CNC(=O)c3ccc4ncccc4c3)CCCC=C2N1 (stereo not given)	-23%
CCOc1ccc(CCNC(=O)c2ccc3c(c2)N(Cc2ccccc2)C(=O)c2ccccc2S3=O)cc1OCC (stereo not given)	i
COc1ccc(C2Nc3ccccc3-c3cc(C)nn32)c(OC)c1 (stereo not given)	-2%
COc1ccc(Nc2c(-c3ccc(N4CCOCC4)cc3)nc3ncccn23)cc1OC	-19%
CCOCC1(C)COc2ccc(C(=O)Nc3cccc(N(C)C)c3)cc2N1 (stereo not given)	3.2µM*
NCc1ccc(-c2ccccn2)cc1	-18%[44.1 µM]
O=C(NCCCc1nc2ccccc2n1Cc1ccccc1)C1CCCCC1	-6%
Cc1ccc(-c2nnc3ccc(NC(C)C)nn23)nc1	i
CCOc1ccc2oc(=O)cc(CN3CCN(C(=O)c4ccc(OC)c(OC)c4)CC3)c2c1	-9%
COc1ccc(OC)c(-n2nnc(-c3nc(-c4ccc5c(c4)OCO5)no3)c2C)c1	-6%
